# Data reported in PubChem BioAssay (NCI).
# About 83,000 compounds went through this panel and 20% of them were active in at least one assay; those are over-represented in the sample as a whole.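 Cell lines were cultured in 96-well plates, exposed to a single compound concentration, and assessed for percent growth 48 hours later.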 The source made the active and inactive calls. The calls were made as follows: active = growth percent below 10; inactive = the rest.
# Tested on: MDA-MB-468 breast
# Assay: NCI-60 one-dose screen, 48 h (100 = growth as untreated, 0 = no growth, -100 = all killed)
# Conditions: 10 µM unless noted
row,SMILES,growth
1,CCOC(=O)C/C(=N\Nc1cc(=O)[nH]c2ccc(Br)cc12)C(=O)OCC,99.3% (inactive)
2,C=Cc1nn2c(CCC(=O)c3nc4ccccc4[nH]3)nnc2s1,110% (inactive)
3,CCOC(=O)N1CCN(CCCCl)CC1,97.4% (inactive)
4,CS(=O)(=O)c1ccc2c(c1)c1c(n2S(=O)(=O)c2ccc(Cl)cc2)CCCC1,42.3% (inactive)
5,Brc1cccc(-n2ncc3c(Nc4ccc(-c5nnc(-c6ccccc6)o5)cc4)ncnc32)c1,101% (inactive)
6,CCN(CC)c1ccc(NC2=C(Cl)C(=O)c3nc(C)ccc3C2=O)cc1,-45% (active)
7,Cc1ccc2c(c1)c(Sc1ccc(C(=O)NO)cc1)c1n2CN(C)CC1,-19.3% (active)
8,NC1(N2SC(S)=C3CCCC=C32)CCCCC1,99.9% (inactive)
9,COC1=CC(c2ccc[nH]2)=N/C1=C\c1[nH]c(C)c(C(=O)Oc2ccccc2)c1C,-82.9% (active)
10,CCOC(=O)c1nn(C2CCCCO2)c2ccc(NS(=O)(=O)c3ccc(C)cc3)cc12 (configuration not stated),105% (inactive)
11,CCCn1c(=O)[nH]c(N)c([C@H]2c3ccccc3Oc3[nH]c(=O)n(CCC)c(=O)c32)c1=O,68.7% (inactive)
12,CCCCCCCCCC(=O)Oc1ccc(/C(=C(/C)c2ccccc2)c2ccc(OCCN3CCCC3)cc2)cc1,-29.4% (active)
13,COc1cc([C@@H]2c3cc4c(cc3C(OC3O[C@@H]5COC(C)O[C@H]5[C@H](O)[C@H]3O)C3COC(=O)[C@@H]32)OCO4)cc(OC)c1O (some centres not stated),-31% (active)
14,CCOC(=O)c1cnc2c(-c3ccc(Cl)c(Cl)c3)cnn2c1,85.4% (inactive)
15,Clc1ccc2c(N3CCN(c4ccnc(NC5CCCCC5)n4)CC3)ccnc2c1,29.4% (inactive)
16,COc1cc(CO)cc2cc3ccccc3nc12,40.8% (inactive)

row,SMILES,growth
1,COc1cc(-c2nc(SCCC(C)C)nc(NNC(=O)c3ccncc3)c2C#N)cc(OC)c1OC,77.7% (inactive)
2,C/C(=C\CCc1ccoc1)CC/C=C(\C)CCCN1CCSCC1,22.6% (inactive)
3,Cc1ccc(CC#N)cc1C,104% (inactive)
4,Clc1ccc(Nc2ncc(Cc3cccc(Cl)c3Cl)s2)cc1,99.4% (inactive)
5,CCCCCc1c(C)[nH]c(/C=C2\N=C(c3ccc[nH]3)C=C2Oc2ccc(OC)cc2)c1C,-54.8% [100 µM] (active)
6,O=c1nc(NO)[nH]c(=O)n1Cc1ccc(F)cc1,107% (inactive)
7,COc1ccc(Oc2nc(Nc3ccc(N4CCOCC4)cc3)ncc2NC(=O)Nc2cc(OC)cc(OC)c2)cc1,25.3% (inactive)
8,Nc1nc(SCc2cccc([N+](=O)[O-])c2)c2[nH]cnc2n1,64.5% (inactive)
9,CNC(=O)c1cc(Oc2cccc3nc(Nc4ccc(F)c(Cl)c4)ccc23)ccn1,6.51% (active)
10,CN1C(=O)NC(Cc2c[nH]c3c(Cl)cccc23)C1=O (configuration not stated),110% (inactive)
11,CCOC(=O)C1=C(C)Nc2nnc(Nc3ccccc3)n2C1c1ccccc1 (configuration not stated),68.4% (inactive)
12,COc1cc(C2=NN(c3ccc(S(N)(=O)=O)cc3)C(c3ccc(Cl)cc3)C2)cc(OC)c1OC (configuration not stated),38.3% (inactive)
13,COc1ccc(OC)c(/C=C/c2nnc(Nc3ccc(Cl)cc3)o2)c1,66% (inactive)
14,COc1ccc(NC(=O)Nc2ccc(-c3cccnc3)cc2N2CCC(CO)CC2)cc1,42.5% (inactive)
15,Cc1ccc(S(=O)(=O)N2CCC(=O)c3ccccc32)cc1,25.7% (inactive)
16,O=C(CCc1nnc2sc(Cc3ccccc3Cl)nn12)c1nc2ccccc2[nH]1,84.5% (inactive)
